Assay results as given in PMC4552634, “A New Set of Chemical Starting Points with Plasmodium falciparum Transmission-Blocking Potential for Antimalarial Drug Discovery” (PLoS ONE, 2015).
The campaign covered roughly 13,000 compounds. About 3,200 (25%) showed an effect of 50% or more. The list shows a part of the results.

Test system: P. falciparum stage V gametocytes
Design: BacTiter-Glo ATP luminescence viability of purified stage V gametocytes in 384-well plates, per cent inhibition versus DMSO
Settings: 48 h, 5 µM; inhibitor

SMILES | % Inhibition
COc1ccc2[nH]cc(C3CCN(Cc4ccc(NC(=O)c5ccc(-c6ccccc6)cc5)cc4)CC3)c2c1 [TCMDC-139069] | 7.748%
CC(C)(CNC(=O)[C@@H]1CCCN(CCOc2ccc(Cl)cc2)C1)c1nc(-c2ccc(Cl)c(O)c2)c(-c2ccncc2)[nH]1 [TCMDC-141125] | 7.649%
COc1cc(C(=O)NCCCN2CCN(c3cccc(Cl)c3)CC2)ccc1-c1cc2cc(Cl)c(Cl)cc2[nH]1 [TCMDC-139622] | 6.24%
CC(=O)Nc1cccc(C(=O)Nc2cccc(-c3ccc(-c4nc5cccc(C)c5[nH]4)s3)c2)c1 [TCMDC-132144] | 10.52%
CCCCC(CCCC)CN1C(=O)C(c2ccccc2)(c2ccccc2)N=C1N [TCMDC-136878] | -47.08%
CCc1cn2c3c(cc(C(=O)N[C@@H](Cc4cc(F)cc(F)c4)[C@H](O)CNC4CC4)cc13)N(C)S(=O)(=O)CC2 [TCMDC-135673] | 30.94%
C=CCn1ccc2c3c(N)nc(N)nc3ccc21 [TCMDC-137995] | 79.96%
Cc1ccc(CN2CCC(Oc3cccc(NC(=O)c4ccc(C(F)(F)F)cc4)c3)CC2)cc1 [TCMDC-133736] | -34.39%
Cn1c(=N)n(CC(=O)N2CCc3ccc(Cl)cc3C2Cc2ccc(Cl)c(Cl)c2)c2ccccc21 (centres unmarked) [TCMDC-138699] | 109.1%
O=C(NCCCCN1CCC(c2ccc3c(c2OCc2ccncc2)CCCC3)CC1)c1ccc(-c2ccc(C(F)(F)F)cc2)cc1 [TCMDC-138733] | 60.19%
COc1ccc2c(c1CNCCCCCCNCc1c(OC)ccc3c1CCCC3)CCCC2 [TCMDC-137817] | 117.4%
CCCCn1c(C)c(C(=O)OCC)c2cc(OC(C)=O)c(Br)cc21 [TCMDC-125582] | -26.36%
Cc1cccc2[nH]c(-c3cccc(-c4cccc(NC(=O)c5cccnc5)c4)c3)nc12 [TCMDC-136927] | 36.77%
O=C(/C=C/c1ccc(Cl)c(Cl)c1)NCCC1CCC(N2CCC(c3c[nH]c4ccc(O)cc34)CC2)CC1 (stereo not drawn) [TCMDC-139824] | -86.05%
COC(=O)c1ccc(Nc2nccc(Nc3ccc(Oc4ccccc4)cc3)n2)cc1 [TCMDC-138560] | -28.54%
CN(C)c1ccc(/C=C2\S/C(=N\c3ccccc3)N(c3ccccc3)C2=O)cc1[N+](=O)[O-] [TCMDC-124086] | -8.825%
O=C(N[C@@H](Cc1ccccc1)C(=O)NCCN1CCCCC1)c1ccc(O)c(-c2ccc(Cl)c(Cl)c2)c1 [TCMDC-140859] | 10.94%
COc1ccc(N2CCN(CCCCNC(=O)c3ccc(/C=C/c4ccc(Cl)c(Cl)c4)cc3)CC2)c(OC)c1 [TCMDC-138175] | -78.16%
COc1ccc(CNCc2cccc(-c3ccc(-c4nc5ccc(C(F)(F)F)cc5[nH]4)cc3)c2)cc1 [TCMDC-132723] | -32.29%

SMILES | % Inhibition
CCCOc1ccc(CCNCCCCNCCc2ccc(OCCC)c3ccccc23)c2ccccc12 [TCMDC-137952] | 124.7%
CCC[C@@H]([C@@H](CC1CCCCC1)C(=O)N[C@@H](CCCCNS(C)(=O)=O)C(=O)Nc1nccs1)N(O)C=O [TCMDC-138143] | 41.43%
CCCCCC(=O)N1CCOC(CCN2CCc3c(c4ccccc4n3C)C2)(c2ccc(Cl)c(Cl)c2)C1 (centres unmarked) [TCMDC-135564] | -20.19%
COc1ccc(NC(=O)c2c(NC(=O)c3cccs3)sc3c2CCCC3)cc1 [TCMDC-125745] | -21.48%
COc1ccc(CN(C)Cc2cc(C(C)C)c(C)cc2O)cc1F [TCMDC-124597] | -22.84%
COc1ccccc1C(=O)Nc1ccc(Nc2nc(C)cc(N3CCOCC3)n2)cc1 [TCMDC-124706] | 21.35%
COc1ccc2nccc(N(C)CC3(O)CCN(CC(O)c4ccc5c(c4)NC(=O)CS5)CC3)c2n1 (centres unmarked) [TCMDC-141471] | 38.6%
CCCN(CC1CC1)c1ncc(-c2cccc(CNCc3ccccc3O)c2)cn1 [TCMDC-133138] | 6.014%
COc1cc(Cc2cnc(N)nc2N)ccc1OCc1ccc(-c2csnn2)cc1 [TCMDC-138683] | -3.694%
COc1cc(NC(=O)c2sc(-c3ccc(Cl)cc3)cc2NC(=O)c2ccncc2)ccc1OCCN1CCCC1 [TCMDC-135398] | 121.8%
O=C(Nc1ccc(-c2nc3ccccc3[nH]2)cc1)c1cccc(S(=O)(=O)N2CCOCC2)c1 [TCMDC-125263] | -3.664%
NC(=O)c1ccccc1OCC(=O)Nc1cccc(-c2ccc(-c3nc4ccccc4[nH]3)cc2)c1 [TCMDC-132128] | 7.419%
Cc1cc(NN=Cc2ccccc2Cl)c2ccccc2n1 [TCMDC-142059] | -35.38%
COc1cc(NCCCNCc2cn(S(=O)(=O)c3ccccc3)c3ccccc23)nc2ccccc12 [TCMDC-140214] | 73.5%
N#Cc1ccc2c(c1)CN(C1CCC(NC(=O)c3cc(-c4ccc(Cl)cc4)cs3)CC1)CCC2 (stereo not drawn) [TCMDC-133504] | 5.468%
COc1ccc2nccc(NN=Cc3ccncc3)c2c1 [TCMDC-142033] | 25.13%
O=C(Nc1ccc(Cl)cc1)c1ccc(CN2CCCN(Cc3cccc(Cl)c3)CC2)cc1 [TCMDC-136405] | 70.05%
O=C(O)C[C@H](NC(=O)[C@@H]1CCCN1C(=O)c1cccc(-c2ccc(Cl)c(Cl)c2)c1)C(=O)O [TCMDC-140511] | 4.214%
Cc1cc(N[C@@H](Cc2ccccc2)C(=O)Nc2ccccc2)nc(NCCc2cccnc2)n1 [TCMDC-134820] | 59.14%
